We go through 28 compounds from the supplement of paper PMC11865577.

Experiment in all cases: normalised indicator fluorescence (fraction of RNA + indicator signal without compound); higher = less displacement of indicator (weaker competition)
Common to all, as to conditions: compound concentration: 5 uM, 30 min

Experiment [1] concerns SARS-CoV-2 low-rank motif (SARS-low). Put shortly:
(§1)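 Compounds, each at about 5 uM final from 0.25 μL of 1 mM DMSO stock, were tested in 96-well plates for displacement of TO-PRO-1 or TO-PRO-3 from RNA in 20 mM phosphate pH 7.0, 20 mM NaCl, 80 mM KCl. Fluorescence was recorded after 30 min on an Infinite 200 PRO (excitation 485 or 620 nm). Reported values are averages of two independent experiments, calculated as indicator fluorescence minus the buffer-plus-indicator blank, divided by the RNA-plus-indicator signal without compound.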

The subject of a further experiment is hsa-mir-191 loop. Summed up:
as §1

Another experiment has as its system hsa-mir-21 loop. Summed up:
as §1

The test system of a further experiment is hsa-mir-221 loop. Put shortly: as §1
A further experiment deals with hsa-mir-374a loop. Summed up:
as §1

The subject of another experiment is hsa-mir-6850 loop. Put shortly: as §1
[2] abbreviates: indicator: TO-PRO-1 0.1 uM, RNA concentration: 0.1 uM.
The mark [3] stands for this setting: indicator: TO-PRO-3 0.5 uM, RNA concentration: 0.5 uM.

Molecules are shown by their SMILES. Counter-ions that a name gives are not always drawn.

Take `O=C(O)/C=C/c1ccc(Cn2ccnc2)cc1` [Ozagrel hydrochloride]: the figures for the normalised indicator fluorescence in experiment [1] (setting [2]) and in experiment [1] (setting [3]) were 1.1 and 1.09, respectively.

Consider `COc1ccc(-c2coc3cc(O)ccc3c2=O)cc1O` [Calycosin], for which the normalised indicator fluorescence in experiment [1] (setting [2]) came out at 1.4; in experiment [1] (setting [3]), 1.09.

For the compound `O=c1ccc2ccc(O)cc2o1` [7-Hydroxycoumarin], the normalised indicator fluorescence in experiment [1] (setting [2]) amounted to 1.25; in experiment [1] (setting [3]) it was 1.16.

As to `CC1=NN(c2ccccc2)C(=O)C1` [Edaravone], the normalised indicator fluorescence in experiment [1] (setting [2]) was determined as 1.13; in experiment [1] (setting [3]), 1.32.

`CCOc1cc(C(=O)N2CCC(N3CCN(C)CC3)CC2)ccc1Nc1ncc2c(n1)N(C1CCCC1)c1ccccc1C(=O)N2C`: the normalised indicator fluorescence in experiment [1] (setting [2]) was 1.2; in experiment [1] (setting [3]) it was 1.03.

On to `COC1=C(OC)C(=O)C(CCCCCCCCCCO)=C(C)C1=O` [Idebenone], for which the normalised indicator fluorescence was 1.21 in experiment [1] (setting [2]) and 1.12 in experiment [1] (setting [3]).

Consider `O=c1c(O)c(-c2ccccc2)oc2cc(O)cc(O)c12` [Galangin], for which the normalised indicator fluorescence worked out at 1.12 in experiment [1] (setting [2]) and 1.28 in experiment [1] (setting [3]).

With `CC1=C[C@]2(O)O[C@@]3(CC2=C(C)C)[C@@H](C)CC[C@@H]13` [Curcumenol], the normalised indicator fluorescence in experiment [1] (setting [2]) amounted to 1.11; in experiment [1] (setting [3]), 1.05.

With `Fc1ccc(-c2nc3n(c2-c2ccncc2)CCS3)cc1`, the normalised indicator fluorescence in experiment [1] (setting [2]) worked out at 1.3; in experiment [1] (setting [3]), 1.15.

Turning to `Cc1oncc1C(=O)Nc1ccc(C(F)(F)F)cc1` [Leflunomide], the normalised indicator fluorescence in experiment [1] (setting [2]) was 1.07; in experiment [1] (setting [3]), 1.12.

For `Oc1ccc(-c2nc(-c3ccc(F)cc3)c(-c3ccncc3)[nH]2)cc1`, the normalised indicator fluorescence stood at 1.2 in experiment [1] (setting [2]) and 1.23 in experiment [1] (setting [3]).

With `COc1c(C)cnc(Cn2cnc3c(Cl)nc(N)nc32)c1C`, the normalised indicator fluorescence in experiment [1] (setting [2]) came to 1.13; in experiment [1] (setting [3]), 1.17.

In the case of `CCCC(C(=O)OCCN(CC)CC)(c1ccccc1)c1ccccc1` [Proadifen hydrochloride], the normalised indicator fluorescence in experiment [1] (setting [2]) came to 1.28; in experiment [1] (setting [3]), 1.04.

For the compound `CC1=CC(=O)c2c(O)cccc2C1=O` [Plumbagin], the normalised indicator fluorescence in experiment [1] (setting [2]) came out at 1.22; in experiment [1] (setting [3]), 1.02; in the experiment with hsa-mir-191 loop (setting [2]), 1.02; in the experiment on hsa-mir-191 loop (setting [3]), 1.01; in the experiment with hsa-mir-21 loop (setting [2]) it was 0.979; in the experiment on hsa-mir-21 loop (setting [3]), 0.979. For the same compound, the normalised indicator fluorescence in the experiment on hsa-mir-221 loop (setting [2]) amounted to 1.02; in the experiment with hsa-mir-221 loop (setting [3]) it was 1.05; in the experiment on hsa-mir-374a loop (setting [2]), 1.17; in the experiment on hsa-mir-374a loop (setting [3]), 1.15; with hsa-mir-6850 loop (setting [2]) it was 0.922; in the experiment on hsa-mir-6850 loop (setting [3]) it was 1.01.

`O=C(COc1ccc(Cl)cc1)NC1CCC(NC(=O)COc2ccc(Cl)cc2)CC1` (stereo unspecified): the normalised indicator fluorescence in experiment [1] (setting [2]) is 1.05; in experiment [1] (setting [3]), 0.94.

Take `CN1CCN(c2nc(C3=C(c4c[nH]c5ccccc45)C(=O)NC3=O)c3ccccc3n2)CC1` [Sotrastaurin]: the normalised indicator fluorescence is 1.4 in experiment [1] (setting [2]) and 1.29 in experiment [1] (setting [3]).

As to `CC(C)=CCC[C@](C)(O[C@@H]1O[C@H](CO)[C@@H](O)[C@H](O)[C@H]1O)[C@H]1CC[C@]2(C)[C@@H]1[C@H](O)C[C@@H]1[C@@]3(C)CC[C@H](O)C(C)(C)[C@@H]3[C@@H](O[C@@H]3O[C@H](CO)[C@@H](O)[C@H](O)[C@H]3O[C@@H]3OC[C@@H](O)[C@H](O)[C@H]3O)C[C@]12C` [Notoginsenoside R1], the results for the normalised indicator fluorescence in experiment [1] (setting [2]) and in experiment [1] (setting [3]) were 1.23 and 1.26, respectively.

As for `O=C1c2c(O)cc(O)cc2OC(c2ccc(O)c(O)c2)C1O` (stereo unspecified) [Taxifolin], the normalised indicator fluorescence in experiment [1] (setting [2]) was 1.25; in experiment [1] (setting [3]), 1.31.

As to `CC(C)OC(=O)CCC/C=C\C[C@@H]1[C@@H](CC[C@@H](O)CCc2ccccc2)[C@H](O)C[C@@H]1O` [Latanoprost], the normalised indicator fluorescence in experiment [1] (setting [2]) came out at 1.12; in experiment [1] (setting [3]), 1.2.

Turning to `[I-].[K+]` [Potassium iodide], the normalised indicator fluorescence in experiment [1] (setting [2]) turned out to be 1.21; in experiment [1] (setting [3]) it was 1.29.

Consider `NC(=O)N/N=C/c1ccc([N+](=O)[O-])o1` [Furacilin], for which the normalised indicator fluorescence was found to be 1.11 in experiment [1] (setting [2]) and 1.05 in experiment [1] (setting [3]).

As to `CCNC(=O)c1noc(-c2cc(Cl)c(O)cc2O)c1-c1ccc(OC)cc1`, the values for the normalised indicator fluorescence in experiment [1] (setting [2]) and in experiment [1] (setting [3]) were 1.27 and 1.43, respectively.

As to `Cn1cc(-c2ccc3c(c2)CCN3C(=O)Cc2cccc(C(F)(F)F)c2)c2c(N)ncnc21`, the normalised indicator fluorescence in experiment [1] (setting [2]) was 1.35; in experiment [1] (setting [3]) it was 1.24.

With `COc1ccc2c(c[n+](C)c3c4cc5c(cc4ccc23)OCO5)c1OC` [Chelerythrine chloride], the normalised indicator fluorescence was determined as 1.46 in experiment [1] (setting [2]); 0.807 in experiment [1] (setting [3]); 0.626 with hsa-mir-191 loop (setting [2]); 0.656 with hsa-mir-191 loop (setting [3]); 0.586 with hsa-mir-21 loop (setting [2]); 0.724 in the experiment with hsa-mir-21 loop (setting [3]). The normalised indicator fluorescence in the experiment with hsa-mir-221 loop (setting [2]) turned out to be 0.568; in the experiment on hsa-mir-221 loop (setting [3]), 0.592; with hsa-mir-374a loop (setting [2]), 1.01; in the experiment on hsa-mir-374a loop (setting [3]), 1.02; in the experiment on hsa-mir-6850 loop (setting [2]), 0.335; with hsa-mir-6850 loop (setting [3]), 0.494.

Take `COc1ccc(C2CC(=O)c3c(O)cc(OC4OC(COC5OC(C)C(O)C(O)C5O)C(O)C(O)C4O)cc3O2)cc1OC` (stereo unspecified) [Methyl hesperidin]: the normalised indicator fluorescence in experiment [1] (setting [2]) amounted to 1.08; in experiment [1] (setting [3]) it was 1.37.

For the compound `N#Cc1c(NC(=O)c2cccc3ccccc23)sc2c1CCCC2`, the normalised indicator fluorescence in experiment [1] (setting [2]) is 1.03; in experiment [1] (setting [3]) it was 1.1.

`C[S+]([O-])c1ccc(-c2nc(-c3ccc(F)cc3)c(-c3ccncc3)[nH]2)cc1` (stereo unspecified): the normalised indicator fluorescence in experiment [1] (setting [2]) is 1.04; in experiment [1] (setting [3]), 0.92.

In the case of `C[C@@H]1O[C@@H](Oc2c(-c3cc(O)c(O)c(O)c3)oc3cc(O)cc(O)c3c2=O)[C@H](O)[C@H](O)[C@H]1O` [Myricetrin], the values for the normalised indicator fluorescence in experiment [1] (setting [2]) and in experiment [1] (setting [3]) were 0.999 and 1.07, respectively.
